PubChem BioAssay AID1259313 (Sanford-Burnham Center for Chemical Genomics, 2017)
In all, about 340,000 compounds went through this assay and about 8,500 (2.5%) were called active. The sample holds actives, similar compounds and a random draw of the others, so the mix is not that of the screen. Unmarked numbers belong to inactive results.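 The calls were made as follows: active = melting temperature shift of at least 10% of the positive control shift, at one fixed dose; inactive = the rest.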

The compounds below were run on Glutamate receptor ionotropic, NMDA 3A (GRIN3A) ligand-binding domain (assay: NR3A LBD thermal stabilization by compounds – biophysical, differential scanning fluorimetry, uHTS, primary screen (AID 1259313)). Conditions: at 25 µM, active compounds read high, 0% = protein alone, 100% = glycine-bound protein.

| Compound | Tm shift relative to glycine control |
| --- | --- |
| Cc1c(CC(=O)NCCCCCC(=O)O)c(=O)oc2cc3occ(-c4ccccc4)c3cc12 | -0.98% |
| COc1ccc2[nH]c3c(C)c4cc[n+](C)cc4c(C)c3c2c1 | -0.08% |
| CC(C)(C)NC(=O)NC(=O)COC(=O)C1c2ccccc2Oc2ccccc21 | -5.02% |
| Cc1nn(Cc2ccc(Cl)cc2)c(Cl)c1/C=N/NC(=O)c1cccnc1 | -6.33% |
| CC1CN(S(=O)(=O)c2ccc(C(=O)Nc3sccc3C(N)=O)cc2)CC(C)O1 (centres undefined) | -4.29% |
| O=C1C2N=NN(CC(=O)N3N=C(c4cccc5ccccc45)CC3c3ccccc3)C2C(=O)N1c1ccccc1 (centres undefined) | -0.6% |
| NC(=O)c1oc2ccccc2c1NC(=O)CS(=O)(=O)c1ccccc1 | -2.6% |
| Cc1cccc(NC(=S)N2CCC(O)CC2)c1C | 1.31% |
| O=C(NCCc1c[nH]c2ccccc12)C1CCN(Cc2ccc(Br)cc2)CC1 | -4.03% |
| COc1ccc(C2NC(=O)N(C)C(C)=C2[N+](=O)[O-])cc1 (centres undefined) | 0% |
| O=C(Nc1ccc(N2CCOCC2)cc1)c1ccc(-c2ccccc2[N+](=O)[O-])o1 | -2.01% |
| N#CC1=C(N)Oc2cc(N)ccc2C1c1ccccc1 (centres undefined) | -2.17% |
| O=C(COc1ccc(S(=O)(=O)Nc2cccc(C(F)(F)F)c2)cc1)N1CCOCC1 | -0.84% |
| Cc1ccccc1N(C(=O)Cc1cccs1)C(C(=O)NC1CCCCC1)c1cn(C)nc1C (centres undefined) | -0.71% |
| COc1ccc(-c2ccc3nnc(SCC(=O)Nc4ccc(NC(C)=O)cc4)n3n2)cc1 | -5.8% |
| O=C(Nc1cccc(Cl)c1)Nc1ccccc1NS(=O)(=O)c1cccs1 | 30.3% (active) |
| Cc1cccc(N=C2NN=C(c3c[nH]c4ccccc34)CS2)c1 | 19.3% (active) |
| O=C(Nc1ccccc1F)c1cc(S(=O)(=O)N2CCCCC2)cs1 | -1.16% |
| O=C(COC(=O)c1ccc(O)cc1O)NC(=O)c1ccccc1 | -11.9% |
| COC(C(=O)Nc1ccc(S(=O)(=O)Nc2ccc(C)c(C)c2)cc1)c1ccccc1 (centres undefined) | 16.2% (active) |
| CCC(=O)c1cn(CCOc2ccccc2OC)c2ccccc12 | 2.85% |
| COc1ccc(NC(=O)CN(C)C(=O)/C=C/c2cn(Cc3ccccc3)nc2-c2cccnc2)cc1 | -0.36% |
| CC(C)NS(=O)(=O)c1ccc(NC(=O)c2cccnc2)cc1 | 0.24% |
| COc1cc(OC)cc(C(=O)Nc2ccc(-c3nc4ccccc4o3)c(O)c2)c1 | 35.4% (active) |

| Compound | Tm shift relative to glycine control |
| --- | --- |
| O=C(/C(=C/c1cccc(Cl)c1)c1nc2ccccc2[nH]1)c1ccccc1 | 23% (active) |
| Cc1csc(NC(=O)CSc2nc(=O)cc(N)n2-c2ccc(F)cc2)n1 | -0.09% |
| COC(=O)CNC(c1ccccc1Cl)c1cc(Br)ccc1NC(=O)CCN1CCOCC1 (centres undefined) | -6.58% |
| CC(C)(Oc1ccc(C2CC2(Cl)Cl)cc1)C(=O)O (centres undefined) | -0.77% |
| Cn1cccc1C(=O)NC(=O)COC(=O)Cc1coc2ccc3ccccc3c12 | 711% (active) |
| Cc1cc(Cl)ccc1OCCCC(=O)NCc1ccccn1 | -3.24% |
| CC(=O)NCC(O)c1ccc([N+](=O)[O-])cc1 (centres undefined) | 12.1% (active) |
| CSc1nsc(SCC(=O)Nc2cc(C(=O)O)ccc2C)n1 | 1.25% |
| COc1ccc(C(=O)Nc2ccc(S(=O)(=O)NC(C)C)cc2)cc1 | 14% (active) |
| Cc1ccc(S(=O)(=O)N2CCC3(CC2)OCCO3)c(C)c1 | -0.77% |
| COc1cc(/C=C2\SC(=O)NC2=O)ccc1OCc1ccc(Cl)nc1 | 25.9% (active) |
| CCCCC/C=C/C1=CC(=O)C[C@H](c2ccc(Cl)cc2)C1 | -2.27% |
| CCN(CC)C(=O)CSc1nnc(CNc2ccc(F)cc2)n1Cc1ccco1 | 1.69% |
| O=C1CC(NNc2ccccc2)C(=O)N1c1cccc(Cl)c1 (centres undefined) | -0.68% |
| Cc1cccc([C@@H]2[C@@H]3C(=O)N(Cc4ccccc4)C(=O)[C@@H]3[C@]3(C)C(=O)N(c4ccc(Br)cc4)C(=O)N23)c1 | -3.72% |
| COc1ccccc1-c1nnc(NC(=O)c2ccc3ncsc3c2)o1 | -3.33% |
| O=C(Nc1cccc(Cl)c1)c1cc([N+](=O)[O-])ccc1N1CCN(CCO)CC1 | 3.77% |
| COC(=O)c1cc(NC(=O)c2cc(C(C)(C)C)nn2Cc2cccc(C)c2)ccc1N1CCOCC1 | -0.21% |
| COc1ccc(NC(=O)c2oc3ccc(S(=O)(=O)N4CCOCC4)cc3c2C)cc1 | 14.9% (active) |
| OC(C#CCN1CCOCC1)(c1ccccc1)C1CCCCC1 (centres undefined) | 0.88% |
| Cc1csc(NC(=O)c2ccc(-c3ccc(Cl)cc3Cl)o2)n1 | -7.24% |
| Cc1cc(/C=C2/NC(=O)NC2=O)c(C)n1-c1cccnc1 | -4.95% |
| CN(C)S(=O)(=O)N1CCC(Oc2cccc(C(=O)NCCCC3CCCC3)c2)CC1 | 0.18% |
| CCCSC1=C(C#N)C(c2ccccc2C)C(C(=O)OC)C(=O)N1 (centres undefined) | -0.63% |

| Compound | Tm shift relative to glycine control |
| --- | --- |
| COc1ccc(Oc2coc3cc(OC(=O)c4cncc(Br)c4)ccc3c2=O)cc1 | -4.3% |
| COc1ccc(NC(=O)COC(=O)CNC(=O)C2CCCCC2)cc1 | -0.45% |
| COCCNc1nc(N)c([N+](=O)[O-])c(N2CCCCCC2)n1 | 0.58% |
| Cc1ccccc1-n1c(C)cc(/C=C2\NC(=O)NC2=O)c1C | -2.81% |
| COc1ccc2nc(C)cc(Nc3cccc(C(=O)O)c3)c2c1 | -1.4% |
| CCOC(=O)C1CCN(C(=O)COC(=O)C2CCN(S(=O)(=O)c3ccc4c(c3)OCCO4)CC2)CC1 | -0.43% |
| Cc1ccc2cc(C#N)c(NCCNC(=S)NCCCN3CCOCC3)nc2c1 | 1.55% |
| COCCN(CCOC)S(=O)(=O)c1ccc(/C(O)=C(\C#N)c2nc3ccccc3[nH]2)cc1 | 0.08% |
| CC(C)(C)n1ncc2c(=O)n(Cc3c(Cl)cccc3Br)cnc21 | -3.98% |
| O=C(Nc1ccnc(-c2ccncc2)n1)c1cccs1 | -0.64% |
| CSc1ccc(Cl)c(C(=O)OCC(=O)N2CC(C)OC(C)C2)c1 (centres undefined) | 1.12% |
| CCN(CC)CCNCc1ccc(OCc2ccc(Cl)nc2)c(OC)c1 | 8.95% |
| CC(C)C(C(=O)NCc1ccco1)N(CC1CCCO1)C(=O)CNS(=O)(=O)c1ccc(F)cc1 (centres undefined) | 0.85% |
| FC(F)(F)c1cccc(N/N=C/c2ccccc2)c1 | 6.56% |
| C=CCOc1c(CNn2cn[nH]c2=S)cccc1OC | 1.48% |
| COc1ccc2nc(NC(=O)c3ccc(Br)s3)sc2c1 | 31.3% (active) |
| CCc1nc(Nc2ccc3nccnc3c2)c2oc3ccccc3c2n1 | -14.2% |
| Cc1cc(C)c(NC(=O)CSc2nc3ccncc3[nH]2)c(C)c1 | -0.53% |
| O=C(Nc1ccc(Cl)c(Cl)c1)N1CC=C(c2ccccc2)CC1 | 12.9% (active) |
| CCCCn1c(SCc2ncc(-c3ccccc3)o2)nc2cc(S(N)(=O)=O)ccc21 | -10.6% |
| CCc1nonc1NC(=O)c1oc2ccc(Cl)cc2c1C | -0.44% |
| CNC(=O)c1sc(Nc2ccc(OCc3ccccc3)cc2)nc1C | 33.7% (active) |
| CCN(C(=O)COC(=O)CCOc1cccc(C)c1)c1c(N)n(Cc2ccccc2)c(=O)[nH]c1=O | 0.18% |
| C=CCn1c(C23CC4CC(CC(C4)C2)C3)n[nH]c1=S | 0.44% |

| Compound | Tm shift relative to glycine control |
| --- | --- |
| CCC1CCCCN1C(=S)Nc1ccc(S(=O)(=O)Nc2ncccn2)cc1 (centres undefined) | -1.92% |
| O=C(NC1(C(F)(F)F)NC(=O)N(C2CCCCC2)C1=O)c1ccco1 (centres undefined) | 1.55% |
| Cc1cc(C)cc(NC(=S)NCCc2c[nH]c3ccccc23)c1 | 20.2% (active) |
| CN(C)CCCn1c(=O)n(Cc2ccccc2)c(=O)c2c3c(sc21)CCCCC3 | -3.1% |
| S=C(Nc1cccc(Cl)c1)Nc1ccc2cn[nH]c2c1 | 13% (active) |
| O=C1NN(c2ccccc2)C(=O)/C1=C/c1ccc(-c2cccc(C(=O)O)c2)o1 | -14.4% |
| COc1cc(/C=C2/C(=O)ON=C2C)ccc1OCc1cccc(F)c1 | -26.4% |
| CC(=O)Nc1ccc(C(=O)CSc2nc3ccc(C)cc3[nH]2)cc1 | -17.4% |
| O=c1[nH]c(CSc2ncc(-c3ccc(F)cc3)n2Cc2ccco2)nc2ccccc12 | -0.27% |
| Cc1cccc(NC(=O)C(C)N2C(=O)C3C4CC(C(Br)C4Br)C3C2=O)c1 (centres undefined) | 13.7% (active) |
| O=C(CN(CC1CCCO1)C(=O)CNS(=O)(=O)c1ccc(Cl)cc1)NCc1ccccc1 (centres undefined) | 2.76% |
| CCOC(=O)c1oc2c(CN3CCN(C)CC3)c(O)ccc2c(=O)c1-c1ccc(Br)cc1 | -3.94% |
| Cc1ccc(CNC(=O)CCNS(=O)(=O)c2ccc(Br)s2)cc1 | 0.52% |
| CCCOP(=O)(c1ccc(N(C)C)cc1)C(O)c1cc(OC)c(OC)c(OC)c1 (centres undefined) | 3.76% |
| Cc1ccccc1-n1nnnc1SCCCC(=O)c1ccc(F)cc1 | 3.17% |
| CC(C)(C)C(=O)Nc1ccc(C(=O)N/N=C/c2ccccc2OC(=O)c2ccc(Cl)cc2Cl)cc1 | 2.16% |
| O=C1C=C(NCCNc2c(F)c(F)c(CO)c(F)c2F)CCC1 | -8.05% |
| CCn1c(=S)sc2c(=O)n(CC(=O)Nc3ccc(OC)cc3)c(C)nc21 | -1.05% |
| COCCNC(=O)Cn1cc(C(=O)c2cccs2)c2ccccc21 | 4.81% |
| O=c1c2cc(Br)ccc2nc(-c2cccc(Cl)c2)n1O | -8.87% |
| O=C(CO/N=C/c1ccc(OC(F)F)cc1)NCc1ccc(F)cc1 | -0.25% |
| C=CCc1cccc(/C=N/NC(=O)COc2ccc(-n3cnnn3)cc2)c1O | 24.6% (active) |
